Experimental data: PubChem BioAssay (NCI)
This is part of a sample that, as a whole, favours compounds with a hit. Of some 79,000 tested, about 15% had one in any assay. Unmarked numbers belong to inactive results. Active and inactive are the calls of the source. No stated cut-off is given here; in the data, active means growth inhibition above about 70%; inactive means the rest.

Test: NCI Yeast Anticancer Drug Screen. Data for the cln2 rad14 strain (AID 165);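 further: 0% = growth equal to vehicle treated cultures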
Conditions: S. cerevisiae cln2 rad14 strain, at 50.0 µM, stronger effect = higher value
In short: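 Each compound was tested on cln2 rad14 yeast. Inhibition of growth was calculated against vehicle-exposed controls.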

SMILES | growth inhibition
CCCCC(O)(CCCC)CC(C)C | -19.9%
Cc1ccccc1NCS(=O)(=O)O | -6.35%
C/C(=N\NS(=O)(=O)c1ccc(C)cc1)c1c(C)noc1C | 3.85%
CN1NC2=NCCN=C3NN(C)C(=NCCN=C1S2)S3 | 9.15%
CCOC(=O)Cc1nc2ncncc2[nH]c1=O | 15.3%
C/C=C/c1ccc(OCC)c(OC)c1 | -8.8%
O=C(c1ccco1)N(C(=S)N1CCN(c2ccccc2)CC1)c1ccccc1 | -4.4%
CC(=O)Nc1c(C)ccc([N+](=O)[O-])c1C | 5.95%
CC(C)CCCC(C)C1CCC2C3C(O)CC4CCCCC4(C)C3CCC12C (stereo unspecified) | 95.2% (active)
CC(C)CC(=O)c1ccc2ccccc2c1O | -12.2%
O=C(Cc1nc2sc3c(c2c(=O)[nH]1)CCCC3)Nc1ccccc1 | 5.9%
C[C@@H]1C(=O)CC2(O)[C@@]13C[C@@H](OC(=O)[C@@H]3O)[C@@H](C)[C@@]21COC1=O (stereo partly specified) | -6.65%
O=c1ccn(C2OC(CF)C(O)C2O)c(=O)[nH]1 (stereo unspecified) | 9.05%
N=C(N)n1ncc(Cl)c(Cl)c1=O | 30.4%
CC(=O)ON(C(=O)c1ccccc1)c1ccccc1 | -5.15%
C#CC(C)(O)c1ccccc1 (stereo unspecified) | -21.6%
CC1(C)[C@H](C(=O)O)N2C(=O)[C@@H](NC(=O)C(c3ccccc3)c3ccccc3)[C@H]2S1=O (stereo partly specified) | 3.65%
COc1cc([N+](=O)[O-])c2ncccc2c1OC | -20.2%
CC(=N\N)/C(C)=N/N=C(C)/C(C)=N/N=C(C)/C(C)=N/N=C(C)/C(C)=N/N | 13.7%
COc1ccc(-c2c3ccccc3c(-c3ccc(OCCCCCBr)cc3)c3ccccc23)cc1 | -30.1%
CCC(c1ccc(C(C)=O)c(O)c1)C(CC)c1ccc(C(C)=O)c(O)c1 (stereo unspecified) | 8.7%
CCC(CO)(CO)CBr | -14.7%
O=C(O)CCNCCCCNCCC(=O)O | -1.5%
COc1cc(C(=O)O)cc(OC(C)=O)c1OC | 8.65%
CC(=O)CC(C)=NCCN=C(C)CC(C)=O.[Cu] | 84.4% (active)
COCCOCOCCCC#C[Si](C)(C)C | -1.2%

Test: NCI Yeast Anticancer Drug Screen. Data for the bub3 strain (AID 167)
Conditions: S. cerevisiae bub3 mutant strain, at 50.0 µM, stronger effect = higher value
In short: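 Inhibition values come from growth of compound-treated mutant yeast normalised to vehicle-treated controls.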

SMILES | growth inhibition
COC(=O)C(CSSCC(C(=O)NC(Cc1ccccc1)C(=O)NCC(=O)OC(C)(C)C)N1C(=O)CCC1=O)NC(=O)OCc1ccccc1 (stereo unspecified) | -51.4%
COc1cc2ccc3c[n+](C)ccc3c2cc1OC | -20.9%
CCCCNc1nc(SC)nc2nc[nH]c12 | -26.4%
O=C1c2ccccc2-c2ccc(-n3c(=O)c4ccccc4c4ccccc4c3=O)cc21 | 8.35%
O=C1NC(=O)C2CCC12 (stereo unspecified) | 8.95%
CC/C(=C/c1cccc([N+](=O)[O-])c1)C(=O)O | -13.7%
Cc1c(C(=O)O)c2cc3ccccc3cc2c(=O)n1C | -23.9%
N=c1oc2ccc([N+](=O)[O-])cc2cc1C(=O)NCc1ccccc1 | -35.5%
CNC(C#N)c1ccco1 (stereo unspecified) | 13.4%
CCCCCCC(O)C/C=C/CCCCCC/C(C(=O)OC)=C(/O)C(=O)OCC (stereo unspecified) | -6.7%
Cc1noc2c1NC(=O)OCC2 | 10.6%
O=C(O)c1ccccc1C(=O)NCc1ccc(Cl)cc1Cl | 19.9%
Nc1nc(Cl)cc(Nc2ccc3c(c2)CCC3)n1 | 23.6%
Cc1c2cnccc2c(C)c2c1c1ccccc1n2CCCCCCCl | 95.7% (active)
CCCCC(O)(CCCC)CC(C)C | -16.7%
Cc1ccccc1NCS(=O)(=O)O | -14.8%
C/C(=N\NS(=O)(=O)c1ccc(C)cc1)c1c(C)noc1C | 6.3%
CN1NC2=NCCN=C3NN(C)C(=NCCN=C1S2)S3 | -44.1%
CCOC(=O)Cc1nc2ncncc2[nH]c1=O | 2.35%
C/C=C/c1ccc(OCC)c(OC)c1 | -17.2%

SMILES | growth inhibition
O=C(c1ccco1)N(C(=S)N1CCN(c2ccccc2)CC1)c1ccccc1 | -18.1%
CC(=O)Nc1c(C)ccc([N+](=O)[O-])c1C | 2.7%
CC(C)CCCC(C)C1CCC2C3C(O)CC4CCCCC4(C)C3CCC12C (stereo unspecified) | 95.7% (active)
CC(C)CC(=O)c1ccc2ccccc2c1O | -14.2%
O=C(Cc1nc2sc3c(c2c(=O)[nH]1)CCCC3)Nc1ccccc1 | -4%
C[C@@H]1C(=O)CC2(O)[C@@]13C[C@@H](OC(=O)[C@@H]3O)[C@@H](C)[C@@]21COC1=O (stereo partly specified) | -28.1%
O=c1ccn(C2OC(CF)C(O)C2O)c(=O)[nH]1 (stereo unspecified) | 0.7%
N=C(N)n1ncc(Cl)c(Cl)c1=O | 38.9%
CC(=O)ON(C(=O)c1ccccc1)c1ccccc1 | 7.05%
C#CC(C)(O)c1ccccc1 (stereo unspecified) | -1.95%
CC1(C)[C@H](C(=O)O)N2C(=O)[C@@H](NC(=O)C(c3ccccc3)c3ccccc3)[C@H]2S1=O (stereo partly specified) | -3.9%
COc1cc([N+](=O)[O-])c2ncccc2c1OC | 0.45%
CC(=N\N)/C(C)=N/N=C(C)/C(C)=N/N=C(C)/C(C)=N/N=C(C)/C(C)=N/N | -8.35%
COc1ccc(-c2c3ccccc3c(-c3ccc(OCCCCCBr)cc3)c3ccccc23)cc1 | -22.5%
CCC(c1ccc(C(C)=O)c(O)c1)C(CC)c1ccc(C(C)=O)c(O)c1 (stereo unspecified) | 2.8%
CCC(CO)(CO)CBr | -4.9%
O=C(O)CCNCCCCNCCC(=O)O | -22.6%
COc1cc(C(=O)O)cc(OC(C)=O)c1OC | 3.4%
CC(=O)CC(C)=NCCN=C(C)CC(C)=O.[Cu] | 71.8% (active)
COCCOCOCCCC#C[Si](C)(C)C | -4%
